About 83,000 compounds went through this panel and 20% of them were active in at least one assay; those are over-represented in the sample as a whole.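 The endpoint reported here, percent growth, reads 100 for growth as untreated, 0 for no net growth and -100 for all cells dead.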 Values without a mark were called inactive. Active and inactive are the calls of the source.
Tested on: BT-549 breast
Assay: NCI-60 one-dose screen, 48 h (100 = growth as untreated, 0 = no growth, -100 = all killed)
Details: 10 µM unless noted
Method: Growth inhibition of the BT-549 human tumor cell line is measured as a screen for anti-cancer activity. Cells are grown in 96 well plates and exposed to the test compound for 48 hours. Compounds are tested at a single concentration, which is 10^-5 M for most compounds. The reported endpoint is percent growth (GI% or GIPRCNT), where numbers from 0 - 100% represent growth inhibition, and numbers from -100% - 0 represent cell death. For example, a value of 40 represents 60% growth inhibition. A value of 0 means no net growth occurred over the course of the experiment. A value of -40 indicates 40% of cells at the beginning of the experiment died by the end of the experiment. A value of -100 means all cells are dead at the end of the experiment.
NCI-60 Human Tumor Cell Lines Screen was performed using the standard one-dose NCI protocol, which is described in more detail at https://dtp.cancer.gov/discovery_development/nci-60/default.htm.
Compounds with GIPRCNT values below 10 were considered active. Activity score was based on GIPRCNT using the following formula: […]
Score is 0 for GIPRCNT values of 100 or above, 50 for GIPRCNT values of 0, and 100 for GIPRCNT values of -100.

**Q.** With `Cc1cc(C(C)(C)c2cc(C)c(O)c(CN(C)C)c2)cc(CN(C)C)c1O` as the compound, how does the growth read?
**A.** 84.5%

**Q.** With `CCOC(Cc1c(N)[nH]c(=S)[nH]c1=O)OCC` as the compound, how does the growth read?
**A.** 102%

**Q.** With `CCOc1cc(-c2ccc[nH]2)[nH]c1/C=C1\N=C(C)C(C(=O)OC)=C1C` as the compound, how does the growth read?
**A.** -43.3% (active)

**Q.** For `CCN1C[C@@H](C)n2c(c(O)c3c(=O)n(Cc4ccc(F)c(Cl)c4)nc(C(=O)NC)c32)C1=O`, which growth is on record?
**A.** 9.6% (active)

**Q.** With `CCN(CC)CCCNCCCNc1cc(OC)cc2cccnc12` as the compound, how does the growth read?
**A.** 100%

**Q.** With `Cn1cc(-c2csc(-c3cn(C)c4ncccc34)n2)c2cc(Br)cnc21` as the compound, how does the growth read?
**A.** 95.2%

**Q.** Which growth does the source give for `COc1ccc(-n2nc3c(c2-c2ccc(OC)c(OC)c2)-c2oncc2CC3)cc1` here?
**A.** 77.5%

**Q.** With `O=C(Nc1ccc(Cl)cc1)c1cc2c(cc1O)[nH]c1ccccc12` as the compound, how does the growth read?
**A.** 26.5%

**Q.** How did the growth turn out when `COc1ccc(/C(=C2\O[C@@H]([C@H](O)CO)[C@H]3OC(C)(C)O[C@@H]23)c2cc(OC)c(OC)c(OC)c2)cc1O` was run?
**A.** 82%

**Q.** For `COC(=O)CCC1=C(C)/C(=C/c2[nH]c(-c3ccc[nH]3)cc2OC)N=C1C`, which growth is on record?
**A.** 14.3%

**Q.** Which growth does the source give for `COc1ccc(/C=N/NC(=O)c2ccc(S(C)(=O)=O)cc2)cc1OC` here?
**A.** 109%

**Q.** With `N#Cc1c(N2CCOCC2)nc2sc3cc(Cl)ccc3n2c1=N` as the compound, how does the growth read?
**A.** 129%

**Q.** `COc1ccc(-n2nnc(C(=O)O)c2-c2cc(OC)c(OC)c(OC)c2)cc1` was tested. Which growth did it give?
**A.** 101%

**Q.** How did the growth turn out when `COc1c(O)cc2oc3cc(O)c(CC=C(C)C)c(O)c3c(=O)c2c1C/C=C(\C)CCC=C(C)C` was run?
**A.** 99.3%

**Q.** Which growth does the source give for `O=c1ccn(C2CCCO2)c(=O)[nH]1` (stereo not given) here?
**A.** 118%

**Q.** For `Cc1nn(-c2ccc(Cl)cc2)c2nc3c(nc12)C(=O)c1ccccc1-3`, which growth is on record?
**A.** 82%

**Q.** How did the growth turn out when `COc1cc(C2NC(c3ccc(Cl)cc3)C(C)C(=NC(=O)c3cnccn3)C2C)cc(OC)c1OC` (stereo not given) was run?
**A.** 102%

**Q.** For `COc1ccc2c(c1)nc(N)c1c3cc(C)c(C)cc3cn21`, which growth is on record?
**A.** 94.5%

**Q.** Which growth does the source give for `COC1CC2CCC(C)C(O)(O2)C(=O)C(=O)N2CCCCC2C(=O)OC(C(C)CC2CCC(O)C(OC)C2)CC(=O)C(C)C=C(C)C(O)C(OC)C(=O)C(C)CC(C)/C=C/C=C/C=C1C` (stereo not given) here?
**A.** 32.5%

**Q.** How did the growth turn out when `CC(C)C(=O)Cc1cnccn1` was run?
**A.** 110%

**Q.** With `O=C(O)c1ccc(NC(=O)c2ccc(Nc3ccnc(C(F)(F)F)c3)cc2)cc1` as the compound, how does the growth read?
**A.** 109%

**Q.** For `C=C(C[C@](O)(C(=O)/C=C/c1ccc(Cl)cc1)C(=O)OC)c1ccccc1`, which growth is on record?
**A.** 79.5%

**Q.** For `Cc1ccc2c(c1)O/C(=C\c1ccc([N+](=O)[O-])o1)C2=O`, which growth is on record?
**A.** 25.9%

**Q.** How did the growth turn out when `Cc1nc2c(O)cccc2cc1CO` was run?
**A.** 149%

**Q.** Which growth does the source give for `COc1cc(C(=O)/C=C/c2cccnc2Nc2ccccc2)cc(OC)c1OC` here?
**A.** -55.5% (active)

**Q.** With `CC(=O)c1ccc2c3c(n(C)c2c1)CCCC3` as the compound, how does the growth read?
**A.** 96.5%

**Q.** `CN1C(=O)C(=Cc2cn(Cc3ccccc3)c3ccc(Br)cc23)C(=O)N(C)C1=O` was tested. Which growth did it give?
**A.** 102%

**Q.** With `COc1ccc2c(c1)C(=O)/C(=C/c1ccc([N+](=O)[O-])s1)O2` as the compound, how does the growth read?
**A.** -52.9% (active)

**Q.** `Oc1[nH]c2ccc(Cl)cc2c1/C=c1/ccc2c(c1)N=C(c1ccc(C(F)(F)F)cc1)N=2` was tested. Which growth did it give?
**A.** 88.4%

**Q.** How did the growth turn out when `CSc1nnc(C2=CC(=O)c3ccccc3C2=O)n1-c1ccccc1` was run?
**A.** 92.9%

**Q.** How did the growth turn out when `Cc1ccc(NC(=O)COC(=O)c2ccc(S(=O)(=O)N3CCCCCC3)cc2)cc1` was run?
**A.** 141%

**Q.** Which growth does the source give for `COc1cc([C@@H]2c3cc4c(cc3C(O[C@@H]3O[C@@H]5CO[C@@H](c6cccs6)OC5[C@H](O)[C@H]3O)C3COC(=O)[C@@H]32)OCO4)cc(OC)c1O` (stereo not given in full) here?
**A.** -20.3% (active)

**Q.** Which growth does the source give for `COC(=O)[C@]12CC[C@@H](C)[C@H](C)[C@@H]1C1=CC[C@@H]3[C@@]4(C)C[C@@H](OC(=O)c5ccco5)[C@H](O)[C@@](C)(CO)[C@@H]4[C@H](O)C[C@@]3(C)[C@]1(C)CC2` here?
**A.** -68.1% (active)

**Q.** Which growth does the source give for `CSc1nc2c(c(=O)[nH]1)C(c1ccc(Cl)cc1)C1=C(N2)/C(=C/c2ccc(Cl)cc2)CNC1` (stereo not given) here?
**A.** 24.8%

**Q.** `O=C1Nc2ccc(F)cc2/C1=C/c1nc(-c2ccc(F)cc2)n2ccccc12` was tested. Which growth did it give?
**A.** 96.8%

**Q.** `COc1ccc(C2=NN(C(=O)c3cc(OC)c(OC)c(OC)c3)C(c3ccc(C#N)cc3)C2)cc1OC` (stereo not given) was tested. Which growth did it give?
**A.** 28.6%

**Q.** How did the growth turn out when `COc1ccc(/C=C/C(=O)Nc2cccnc2Nc2ccc(F)cc2)cc1` was run?
**A.** 89.3%

**Q.** Which growth does the source give for `COc1ccc2nc(NC(=O)c3cc(-c4ccc(F)cc4)n4nc(-c5ccccc5)cc4n3)sc2c1` here?
**A.** 53.5%

**Q.** How did the growth turn out when `O=C1/C(=N/O)CCc2ccccc21` was run?
**A.** 102%

**Q.** For `Cc1nc(N)[nH]c(=O)c1C`, which growth is on record?
**A.** 45.1%
